system: PXR homodimer (NR concentration 270 nM); assay: PBM binding z-score (relative to random genomic background probes); higher = stronger binding; sequences stand for … in GC…GCGATTGACAGCGTAGAATGAAGG
Procedure, shortened: (§1)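 Custom Agilent 4×180K protein-binding microarrays carried double-stranded probes, each with a 34-nt variable region. These regions held direct-repeat seeds, single-nucleotide variants, half-site ablations and random human genomic background sequences. Ligand-free nuclear receptor dimers were incubated on the arrays for 1 h, antibodies against each partner (one per run) detected binding, and scanned fluorescence was regression-normalized. Binding z-scores take the random background probes as reference.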

Sequence | PBM binding z-score
TCTCGGAGGACACGAAGGTCAGAGCCTTCCAGAG | 0.864
ACAGACAGGTGAGTGAAGGTAACGCAGCTGGACG | -0.327
AGTCAAAGTTCAGGACGAGGTATCGTAAAGCACG | 1.4
TCTAGTTGGTCACGGCGGTCACACACGACGGGTA | 0.174
ACTGACGGGTCAACGAGGTTATAGCACGCGTATA | 2.3
TCGAGTAGGTTAGGGGCAATCAGAATGGCGTCGA | 0.0887
AGAATGAGGTTAAGATCAGCGAAACAGAATACAT | 0.422
TCAGACAAGTGAAGGTAACTCAGGTACGCAGTCG | -0.105
ACTATTAGTTGACTTAGGGCAACCGCTACGACGC | -0.0423
ATGTGTAGGTTAAGGGTCATTCAGGTTGGTTCGC | 4.53
CAAACTCGGTCACGAAAGGTCAAAGTCGAATGAC | 2.67
ATATATAGGTTACATCCGGGTCATTCAGGCTATG | 2.95
AGAATGAGGTTACCAAAGATCATGGAAACGCTTG | 0.0925
TTACCAAGCTGAAAGGTCGTTGATGCACGCCTTG | -0.0821
CTCGAAAGGTCGTGCTCAGCTGAGTATACCAAAC | -0.206
ACCGAAAGGTCGACGAGGTGAGTATACACCGTTT | 0.279
AGCATGAGGTTATTAAGATCAGGGAATTGCGGTC | 0.786
AGAACGAGGGCAATGATTTGATAGCACGGGTGGC | 0.328
TCATATAGGTAATACAGGTGACAGTCGGCATCTA | 0.723
CCTAGCAGGCCAATCTGGGCCACTCAAGGCTTGA | -1.05

Sequence | PBM binding z-score
CCAAACAGGTGAGAAGGTAACTCAGCCTCGATTA | 0.0845
GTTAGTTGGTCAGTAAAAGGTCACACACCGGTCG | 1.74
TCATATAGGTAAATGCTAGGGGAAAGTCCGATCT | 0.33
CCTTACGGTTCACTCCAGGTTATAGCATCGGAGT | 1.46
ACTAGCAGGCCAAGTTTGGGTCTCTCAAACAAAG | -0.734
TCGACTAGGTTAGTCGGGGCATTCAGCCAACATA | -0.422
ATCTCTAGGTAACGAAGTTCAGTGAATGCCGAAC | 0.916
CATACAGGGTCAGCCAGGCCAGAGTAGGGACGGC | 0.168
ATATGAAGGTTAGCTGGGGTCATTCAGACTAGGC | 5
ATCTCTAGGTAAAGATAGTTCAGCGAATGCAAAT | 0.643
TATACAGGGTCAAAGCCCAGAGTACGAATGTCGA | 0.241
TCTGCTAAGTCAACGATGGTCAGCTAATCTGCTA | -1.18
ATATGTAGGTTACATCCGGGTTATTCAGGCTATG | 0.531
CCTATTACTTGACCATAAGGGCAACCGAAGCTCG | 1.2
CCTATTAGTTGACCATAAGGGCGACCGAAGCTCG | 0.541
TCTAGTTGGTCACTGAGGTCACACACGACGGGTA | 2.81
TCTGCTAGGTCAACGATGGTCAGCTCATCTGCTA | -1.45
AGAATGAGGTTATACGCAGATCAGGGAAGAAAGT | 0.481
TCTATTAGTTGTTTAGGGCAACCGAAACAGCGGA | 0.33
CCCGACAGGTGAAAGGTAACTCAGTCTGGTACGC | 0.0265

system: RARa:RXR (NR concentration 270 nM, RXRa partner concentration 90 nM); assay: as above
Procedure, shortened: as §1

Sequence | PBM binding z-score
TCTCGGAGGACACGAAGGTCAGAGCCTTCCAGAG | 2.36
ACAGACAGGTGAGTGAAGGTAACGCAGCTGGACG | 0.359
AGTCAAAGTTCAGGACGAGGTATCGTAAAGCACG | 2.06
TCTAGTTGGTCACGGCGGTCACACACGACGGGTA | 0.871
ACTGACGGGTCAACGAGGTTATAGCACGCGTATA | 4.36
TCGAGTAGGTTAGGGGCAATCAGAATGGCGTCGA | 0.347
AGAATGAGGTTAAGATCAGCGAAACAGAATACAT | 1.82
TCAGACAAGTGAAGGTAACTCAGGTACGCAGTCG | 0.807
ACTATTAGTTGACTTAGGGCAACCGCTACGACGC | 0.605
ATGTGTAGGTTAAGGGTCATTCAGGTTGGTTCGC | 6.37
CAAACTCGGTCACGAAAGGTCAAAGTCGAATGAC | 6.96
ATATATAGGTTACATCCGGGTCATTCAGGCTATG | 4.05
AGAATGAGGTTACCAAAGATCATGGAAACGCTTG | 2.58
TTACCAAGCTGAAAGGTCGTTGATGCACGCCTTG | 1.66
CTCGAAAGGTCGTGCTCAGCTGAGTATACCAAAC | 3.49
ACCGAAAGGTCGACGAGGTGAGTATACACCGTTT | 3.29
AGCATGAGGTTATTAAGATCAGGGAATTGCGGTC | 1.44
AGAACGAGGGCAATGATTTGATAGCACGGGTGGC | 0.36
TCATATAGGTAATACAGGTGACAGTCGGCATCTA | 1
CCTAGCAGGCCAATCTGGGCCACTCAAGGCTTGA | -1.11

Sequence | PBM binding z-score
CCAAACAGGTGAGAAGGTAACTCAGCCTCGATTA | 0.105
GTTAGTTGGTCAGTAAAAGGTCACACACCGGTCG | 6.27
TCATATAGGTAAATGCTAGGGGAAAGTCCGATCT | 0.628
CCTTACGGTTCACTCCAGGTTATAGCATCGGAGT | 2.25
ACTAGCAGGCCAAGTTTGGGTCTCTCAAACAAAG | -0.606
TCGACTAGGTTAGTCGGGGCATTCAGCCAACATA | 0.0483
ATCTCTAGGTAACGAAGTTCAGTGAATGCCGAAC | 0.507
CATACAGGGTCAGCCAGGCCAGAGTAGGGACGGC | 3.13
ATATGAAGGTTAGCTGGGGTCATTCAGACTAGGC | 5.87
ATCTCTAGGTAAAGATAGTTCAGCGAATGCAAAT | 0.739
TATACAGGGTCAAAGCCCAGAGTACGAATGTCGA | 4.55
TCTGCTAAGTCAACGATGGTCAGCTAATCTGCTA | -0.422
ATATGTAGGTTACATCCGGGTTATTCAGGCTATG | 1.57
CCTATTACTTGACCATAAGGGCAACCGAAGCTCG | 1.05
CCTATTAGTTGACCATAAGGGCGACCGAAGCTCG | 0.509
TCTAGTTGGTCACTGAGGTCACACACGACGGGTA | 5.06
TCTGCTAGGTCAACGATGGTCAGCTCATCTGCTA | 2.37
AGAATGAGGTTATACGCAGATCAGGGAAGAAAGT | 1.59
TCTATTAGTTGTTTAGGGCAACCGAAACAGCGGA | 0.698
CCCGACAGGTGAAAGGTAACTCAGTCTGGTACGC | 1.73

Reference: the supplement of paper PMC6555819
